Outcome and AC50 data for 17 compounds are collected here from PubChem BioAssay (EPA / NIEHS).

Holding throughout (conditions): mRNA level, 48 h; actives raise or lower the signal
Read-out in experiment [1]: ABC Transporter (ABCB1), ABCB1 (gene 5243)
Kind of experiment: LTEA_HepaRG_ABCB1: Life Technologies and Expression Analysis (LTEA) Assay for ABC Transporter (ABCB1) using HepaRG (AID 2283460). The essentials:
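ABCB1 transcript level measured by TaqMan qRT-PCR against three housekeeping genes after 48 h chemical exposure of differentiated HepaRG cells. Top concentration 100 uM, half-log steps, eight points, 0.5% DMSO vehicle; bidirectional fit relative to DMSO.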

Read-out in experiment [2]: growth arrest and DNA damage 45 (GADD45B), GADD45B (gene 4616)
Kind of experiment: LTEA_HepaRG_GADD45B: Life Technologies and Expression Analysis (LTEA) Assay for growth arrest and DNA damage 45 (GADD45B) using HepaRG (AID 2283461). The essentials: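 Values are bidirectional concentration-response fits against 0.5% DMSO controls. Underlying data: qRT-PCR mRNA levels in human HepaRG liver cells treated 48 h in serum-free induction medium, eight concentrations topping at 100 uM.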

Read-out in experiment [3]: ABC Transporter (ABCC3), ABCC3 (gene 8714)
Kind of experiment: LTEA_HepaRG_ABCC3: Life Technologies and Expression Analysis (LTEA) Assay for ABC Transporter (ABCC3) using HepaRG (AID 2283462). Summed up:
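Differentiated HepaRG liver cells receive test chemicals at eight concentrations (max 100 uM) for 48 h. Expression of ABCC3 is quantified by qRT-PCR against ACTB, GAPDH and POLR2A, and activity is fitted in both directions against the DMSO control.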

Read-out in experiment [4]: ABC Transporter (ABCB11), ABCB11 (gene 8647)
Kind of experiment: LTEA_HepaRG_ABCB11: Life Technologies and Expression Analysis (LTEA) Assay for ABC Transporter (ABCB11) using HepaRG (AID 2283463). Summed up:
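ABCB11 transcript levels quantified by TaqMan qRT-PCR against three housekeeping genes after 48 h chemical exposure of HepaRG cultures. Concentrations up to 100 uM in half-log steps, 0.5% DMSO vehicle; both induction and suppression scored.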

Read-out in experiment [5]: ABC Transporter (ABCC2), ABCC2 (gene 1244)
The experiment in a line: LTEA_HepaRG_ABCC2: Life Technologies and Expression Analysis (LTEA) Assay for ABC Transporter (ABCC2) using HepaRG (AID 2283464). The essentials:
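Gene expression of ABCC2 was determined by qRT-PCR in HepaRG cells exposed 48 h to chemicals (highest 100 uM, half-log dilutions). Activity was fitted in both directions relative to 0.5% DMSO vehicle.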

Read-out in experiment [6]: Broad substrate specificity ATP-binding cassette transporter ABCG2 (Homo sapiens) (UniProt Q9UNQ0)
The experiment in a line: LTEA_HepaRG_ABCG2: Life Technologies and Expression Analysis (LTEA) Assay for ABC Transporter (ABCG2) using HepaRG (AID 2283465). The essentials: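 ABCG2 transcript was quantified by TaqMan qRT-PCR against three housekeeping genes in HepaRG cells. Cells were treated in duplicate for 48 h across an 8-point half-log series up to 100 uM, with 0.5% DMSO vehicle. Gain or loss versus DMSO was fit.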

Read-out in experiment [7]: ATP-citrate lyase (ACLY), ACLY (gene 47)
The experiment in a line: LTEA_HepaRG_ACLY: Life Technologies and Expression Analysis (LTEA) Assay for ATP-citrate lyase (ACLY) using HepaRG (AID 2283466). Summed up:
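ACLY mRNA quantified by qRT-PCR on Fluidigm arrays against three housekeeping genes, after 48 h chemical treatment of HepaRG cells (top concentration 100 uM, half-log steps, 0.5% DMSO vehicle). Up- or down-regulation fitted relative to DMSO.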

Read-out in experiment [8]: Peroxisomal acyl-coenzyme A oxidase 1 (ACOX1) gene, ACOX1 (gene 51)
The experiment in a line: LTEA_HepaRG_ACOX1: Life Technologies and Expression Analysis (LTEA) Assay for Peroxisomal acyl-coenzyme A oxidase 1 (ACOX1) gene using HepaRG (AID 2283467). The essentials: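 ACOX1 transcript levels were quantified by TaqMan qRT-PCR against three housekeeping genes after 48 h chemical exposure of differentiated human HepaRG cells. Exposure used eight half-log steps topping at 100 uM, 0.5% DMSO vehicle, in duplicate. Bidirectional curve fits were made relative to DMSO.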

Read-out in experiment [9]: Alkaline Phosphatase, Placental (ALPP) gene, ALPP (gene 250)
Kind of experiment: LTEA_HepaRG_ALPP: Life Technologies and Expression Analysis (LTEA) Assay for Alkaline Phosphatase, Placental (ALPP) gene using HepaRG (AID 2283468).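 On AC50: ALPP transcript by TaqMan qRT-PCR normalized to ACTB GAPDH and POLR2A.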 The essentials: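 Expression of ALPP was quantified by qRT-PCR against three housekeeping genes in human HepaRG cultures treated for 48 h with an eight-point concentration series up to 100 uM. Activity in either direction was fitted relative to 0.5% DMSO.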

Read-out in experiment [10]: Bcl-2 (BAD) gene, BAD (gene 572)
Kind of experiment: LTEA_HepaRG_BAD: Life Technologies and Expression Analysis (LTEA) Assay for Bcl-2 (BAD) gene using HepaRG (AID 2283469). Summed up:
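Read-out: qRT-PCR of BAD mRNA, normalized to three housekeeping genes. Human HepaRG cultures got 48 h chemical exposure in 0.5% DMSO, duplicate eight-point half-log series topping at 100 uM. Gain or loss of signal fitted versus DMSO vehicle.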

The source made the active and inactive calls. How the source made its calls: active means hit-call score of the fitted dose curve at least 0.9, where 1 is the maximum; inactive means score below 0.9.

In general, AC50 refers to the concentration at which the activity in the assay is half-maximal.

Sequence of Broad substrate specificity ATP-binding cassette transporter ABCG2 (Homo sapiens) (Q9UNQ0 whole entry, looked up): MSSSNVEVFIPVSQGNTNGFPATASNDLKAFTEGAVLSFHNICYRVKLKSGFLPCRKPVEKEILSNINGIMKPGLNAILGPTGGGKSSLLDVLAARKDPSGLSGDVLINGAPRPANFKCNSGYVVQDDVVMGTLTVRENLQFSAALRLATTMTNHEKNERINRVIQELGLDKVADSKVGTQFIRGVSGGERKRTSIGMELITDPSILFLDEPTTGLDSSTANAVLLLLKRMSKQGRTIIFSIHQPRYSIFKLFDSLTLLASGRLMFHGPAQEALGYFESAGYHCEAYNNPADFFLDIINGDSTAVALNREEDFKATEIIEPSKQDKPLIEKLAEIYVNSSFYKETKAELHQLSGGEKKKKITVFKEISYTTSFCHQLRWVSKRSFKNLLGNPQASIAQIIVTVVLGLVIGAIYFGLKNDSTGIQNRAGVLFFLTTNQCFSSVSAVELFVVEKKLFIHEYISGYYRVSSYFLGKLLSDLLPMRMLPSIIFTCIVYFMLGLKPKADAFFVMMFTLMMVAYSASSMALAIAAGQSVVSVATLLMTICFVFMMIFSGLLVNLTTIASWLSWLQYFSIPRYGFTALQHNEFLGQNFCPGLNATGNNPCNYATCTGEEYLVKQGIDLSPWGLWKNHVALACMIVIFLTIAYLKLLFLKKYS

For `Cc1cnc(C2=NC(C)(C(C)C)C(=O)N2)c(C(=O)O)c1` (stereo not given), the call in experiment [1], in experiment [2], in experiment [3], in experiment [4], in experiment [5] and in experiment [6] was inactive. The compound was classed as inactive in experiment [7], in experiment [8], in experiment [9] and in experiment [10].
`Clc1cccc(C(Cl)(Cl)Cl)n1`: the compound was called inactive in experiment [1], in experiment [2], in [3], in experiment [4], in experiment [5] and in [6]. Also, the compound was classed as inactive in experiment [7], in [8], in experiment [9] and in [10].
Take `CNC(=O)Oc1cccc2ccccc12`: the compound was called inactive in experiment [2], in [3], in experiment [4], in experiment [5], in experiment [6] and in experiment [7]. Moreover, the result in experiment [8], in experiment [9] and in [10] was inactive.
Turning to `CCOP(=S)(OCC)Oc1nc(Cl)n(C(C)C)n1`, the outcome in experiment [1], in [2], in [5], in experiment [6], in experiment [9] and in experiment [10] was inactive. Besides, the AC50 was 50 µM (active) in experiment [3], 1.64 µM (active) in [4], 33.5 µM (active) in experiment [7] and 9.48 µM (active) in [8].
Consider `CC(C)C1(C)N=C(c2ncccc2C(=O)O)NC1=O` (stereo not given), for which the compound was classed as inactive in experiment [1], in experiment [2], in experiment [3], in experiment [4], in experiment [5] and in [6]. Further, the result in experiment [7], in [8], in [9] and in experiment [10] was inactive.
For `CCCCC(O)(Cn1cncn1)c1ccc(Cl)cc1Cl` (stereo not given), the AC50 in [1] is 11.8 µM (active); in experiment [3], 50 µM (active); in experiment [4], 68.6 µM (active); in experiment [5], 79.9 µM (active); in experiment [7], 12.3 µM (active); in experiment [8] it was 69.4 µM (active). The AC50 in experiment [9] was 73.3 µM (active). Also, the compound was classed as inactive in experiment [6] and in [10].
Consider `CCCCC(C#N)(Cn1cncn1)c1ccc(Cl)cc1` (stereo not given), for which the AC50 is 13.1 µM (active) in [1], 91.7 µM (active) in experiment [4], 4.77 µM (active) in experiment [6] and 50 µM (active) in experiment [7]. The call in experiment [3], in experiment [5], in experiment [8], in [9] and in [10] was inactive.
As to `COc1cc(OC)nc(NC(=O)NS(=O)(=O)c2ncccc2OCC(F)(F)F)n1`, the AC50 in experiment [1] was 31.3 µM (active). Further, the call in experiment [2], in [3], in experiment [4], in experiment [5], in [6] and in [7] was inactive. The result in experiment [8], in experiment [9] and in [10] was inactive.
As to `COP(=S)(OC)SCn1nnc2ccccc2c1=O`, the compound was classed as inactive in [2], in experiment [3], in [4], in [5], in [7] and in experiment [8]. Besides, the outcome in experiment [9] and in experiment [10] was inactive. For the same compound, in experiment [6], the AC50 was 15.5 µM (active).
As to `Cc1c(COC(=O)[C@@H]2[C@H](/C=C(\Cl)C(F)(F)F)C2(C)C)cccc1-c1ccccc1`, the AC50 was 28.3 µM (active) in [1] and 50 µM (active) in experiment [6]. For the same compound, the compound was called inactive in experiment [3], in experiment [4], in experiment [5], in experiment [7], in experiment [8] and in experiment [9]. In experiment [10], the compound was called inactive.
On to `C=CCOC(=O)C(C)(C)OC(=O)c1cc(-n2c(=O)cc(C(F)(F)F)n(C)c2=O)ccc1Cl`, for which the compound was classed as inactive in experiment [1], in experiment [3], in experiment [4], in [5], in experiment [6] and in [7]. Moreover, the compound was classed as inactive in [8], in [9] and in experiment [10].
On to `CCOc1nc(C(Cl)(Cl)Cl)ns1`, for which the AC50 was 1.05 µM (active) in [1]; 1.23 µM (active) in experiment [2]; 1.08 µM (active) in [4]; 1.29 µM (active) in experiment [6]; 23.8 µM (active) in experiment [7]; 1.11 µM (active) in experiment [8]. Also, the figures for the AC50 in experiment [9] and in experiment [10] were 2.14 µM (active) and 1.3 µM (active), respectively. Further, the compound was called inactive in experiment [3] and in experiment [5].
In the case of `CC1(C)C(C=C(Cl)Cl)C1C(=O)OC(C#N)c1cccc(Oc2ccccc2)c1` (stereo not given), the compound was called inactive in experiment [2], in [3], in [4], in [5], in experiment [7] and in [8]. Also, the compound was called inactive in experiment [9] and in experiment [10]. Besides, in experiment [6], the AC50 is 10.8 µM (active).
On to `CC1(C)CCC(=Cc2ccc(Cl)cc2)C1(O)Cn1cncn1` (stereo not given), for which the call in experiment [2], in experiment [3], in experiment [4], in [5], in experiment [6] and in [8] was inactive. The outcome in experiment [9] and in experiment [10] was inactive. In experiment [7], the AC50 is 34 µM (active).
Turning to `CN=C=S`, the compound was classed as inactive in [1], in experiment [2], in experiment [3], in experiment [4], in experiment [5] and in [6]. Besides, the compound was called inactive in experiment [7], in experiment [8], in [9] and in experiment [10].
As for `CCOP(=O)(OCC)Oc1nc(Cl)c(Cl)cc1Cl`, the compound was called inactive in experiment [1], in experiment [6], in [7], in experiment [9] and in experiment [10]. In addition, the concentration at half-maximal activity (AC50) in experiment [3] was 80.5 µM (active); in experiment [4], 79.2 µM (active); in [5], 76.4 µM (active); in experiment [8] it was 74.9 µM (active).
As to `CCCC(=NOCC)C1=C(O)CC(CC(C)SCC)CC1=O` (stereo not given), the result in [1], in experiment [3], in experiment [4], in experiment [5], in experiment [6] and in experiment [7] was inactive. Further, the compound was called inactive in experiment [8], in experiment [9] and in [10].
